Data on 15 molecules can be found in PubChem BioAssay (NCATS).

A short description of assay [1]: AP1 Signaling Pathway (AID 357).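 Also: ME-180 reporter cells stimulated with EGF at its EC50 level; % is scaled to controls: 0 for no effect and ±100 for the full control effect.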 Particulars: ME-180 AP-1-bla reporter, EGF-induced, beta-lactamase ratio, 5 h; at 17.2 µM (top of the series) unless noted. In a few lines: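 In this screen, ME-180 cells in Opti-MEM with 0.5% dialyzed FBS received EC50 EGF and compound titrations for 5 h. AP-1 reporter beta-lactamase was detected via CCF4 ratio, giving AC50 for positive and negative modulators.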

The nature of assay [2]: NFAT Signaling Pathway (AID 444).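 Also: carbachol stimulus at about its EC50 of 1 µM final; % is scaled to controls: 0 for no effect and ±100 for the full control effect.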 Particulars: Jurkat NFAT-bla M1, carbachol, beta-lactamase ratio, 5 h; at 17.2 µM (top of the series) unless noted. The gist of the method: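 Jurkat cells carrying an NFAT-driven β-lactamase reporter and co-transfected muscarinic M1 receptor were treated with compound plus carbachol (1 uM final, an EC50 level) for 5 h at 37 °C. CCF4 loading followed for 1 h at RT; 460/530 nm ratio gave %activity.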

Assay [3] is described as follows: Stat Signaling Pathway (AID 446).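 Also: ME-180 cervical cancer cells given 40 pM IL-6 alongside compound; SIE-controlled beta-lactamase reporter measured as 460/530 nm FRET emission ratio; % is scaled to controls: 0 for no effect and ±100 for the full control effect.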 To be noted: ME-180 SIE beta-lactamase reporter, IL-6 stimulated, 5 h; at 17.2 µM (top of the series) unless noted. In a few lines:
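IL-6/STAT signaling read in ME-180 cells via an SIE beta-lactamase reporter. Stimulus was 40 pM IL-6 (its AC50) for 5 hrs, so both activation and inhibition register.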

The target in assay [4] is Glucocorticoid receptor (Homo sapiens) (UniProt P04150). The experiment in a line: GR-GFP Redistribution (AID 450;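 active = compounds whose dose series gives a full or clear partial fitted curve of increased nuclear translocation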; also: potency is read from the fitted curve at half-maximal effect).
Assay [5] shares this target. Briefly: GR-EFC Redistribution (AID 451; calls by dose curve; also: potency is read from the fitted curve at half-maximal effect). Particulars: CHO-K1 GR-EFC translocation, beta-gal luminescence, 2 h. The gist of the method: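 CHO-K1 cells stably expressing nuclear-localized β-gal enzyme acceptor and GR fused C-terminally to the enzyme donor fragment; ligand-driven nuclear translocation restores β-gal by complementation. Compounds titrated up to 46 uM final, 2 h at 37 °C; luminescence read.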

The target in assay [6] is Mitogen-activated protein kinase 10 (Mus musculus) (UniProt Q61831). The experiment in a line: JNK3 AlphaScreen Assay (AID 530).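 Also: kinase came from lysate of stimulated human HepG2 cells; signal reports phosphorylation of biotinylated GST-cJun 1-79 at Ser73 with 10 µM ATP; % is scaled to controls: 0 for no effect and ±100 for the full control effect.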 In a few lines: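 Inhibitors reduce antibody binding to phosphorylated biotin-cJun, lowering AlphaScreen luminescence. Lysates from HepG2 cells pre-activated by IL-1beta plus TNF-alpha supplied JNK3; compounds were titrated.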
In general terms: Alpha assays give light when donor and acceptor beads are brought close together.

For assay [7], the target named is 3',5'-cyclic-AMP phosphodiesterase 4B (Homo sapiens) (UniProt Q07343). The experiment in a line: qHTS Assay for Inhibitors of PDE-IV (AID 607; active = well fitted activation curve with a large enough effect in the main read-out, with a control signal flat, not every such curve was filed as active; also: % of control where 0% means no effect). The gist of the method: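 Live HEK293 cells with a modified cyclic nucleotide-gated (CNG) channel report intracellular cAMP via membrane-potential dye fluorescence (ex 535/em 590 nm). Endogenous PDE-IV was targeted. Compounds were tested at up to 22.9 uM final; RO 20-1724 100 uM served as control.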
Background: qHTS replaces the single test concentration by a dilution series.

The target of assay [8] is Guanine nucleotide-binding protein G(i) subunit alpha-1 (Homo sapiens) (UniProt P63096). Briefly: qHTS Assay for Inhibitors of RGS12 GoLoco Motif Activity (Green Fluorophore) (AID 879; active = well fitted curve in the direction sought with a large enough effect; an effect the other way counts as inactive or inconclusive;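 also: 0% = labeled peptide with Gαi1 and full inhibition = labeled peptide alone without protein; negative values mean loss of peptide binding seen as reduced polarization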). In a few lines:
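Fluorescence polarization assay: 50 nM Gαi1 with 10 nM FITC-labeled RGS12 GoLoco peptide in 10 mM Tris pH 7.5, 150 mM NaCl, 0.1 mM GDP, 0.05% NP40, 10 min at room temperature with compound.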

Assay [9] has as its target Cytochrome P450 3A4 (Homo sapiens) (UniProt P08684). The experiment in a line: qHTS Assay for Activators of Cytochrome P450 3A4 (AID 885; active = well fitted curve in the direction sought with a large enough effect; an effect the other way counts as inactive or inconclusive; also: nearly all actives have a fitted effect of over 65% in size). In a few lines:
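Quantitative HTS format: compounds preincubated with 20nM human CYP3A4 and Luciferin-PPXE substrate at KM, reaction started by NADPH regeneration, stopped after 60 min, luciferase luminescence read 20 min later.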

Assay [10] in a line: qHTS Assay for Identification of Small Molecule Antagonists for NFkB Signaling Pathway (AID 895; active = well fitted inhibition curve with a large enough effect in the signal ratio, with a control signal flat, not every such curve was filed as active; the % refers to the signal ratio; also: potency is read from the fitted curve at half-maximal effect). In a few lines:
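NFkB-bla ME-180 cervical carcinoma cells with beta-lactamase reporter under NFkB response element; compounds added, then TNF alpha at 10 pM final (EC50), 5 h at 37 C. LiveBLAzer substrate 2 h, room temperature; emission 460/530 nm at 405 nm excitation.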

The nature of assay [11]: qHTS Assay for Identification of Small Molecule Agonists for Thrombopoietin (TPO) Signaling Pathway (AID 917; active = well fitted curve in the direction sought with a large enough effect; an effect the other way counts as inactive or inconclusive; also: % is scaled to controls: 0 for no effect and ±100 for the full control effect). The gist of the method: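 Murine Ba/F3 cells expressing human TPO receptor and GPIIb-promoter luciferase, IL-3-starved overnight, given compound plus TPO at 26 pM (EC50). After 24 h at 37 C, 5% CO2, luminescence read.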
Assay [12] has as its target Pyruvate kinase (Leishmania mexicana) (UniProt Q27686). The experiment in a line: qHTS Validation Assay for Inhibitors of Leishmania Mexicana Pyruvate Kinase (AID 945; active = well fitted curve in the direction sought with a large enough effect; an effect the other way counts as inactive or inconclusive;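 also: 0% = DMSO only neutral control wells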). In a few lines: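 Read-out: luminescence from PKLight stop/detection reagent, data normalized to DMSO. Reaction: 0.2 nM E451W LmPYK, 0.5 mM PEP, 0.1 mM ADP, pH 7.2, 1 h room temperature.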
Assay [13] addresses Pyruvate kinase PKM (Homo sapiens) (UniProt P14618). Briefly: qHTS Assay for Activators of Human Muscle Pyruvate Kinase (AID 954; active = well fitted curve in the direction sought with a large enough effect, not every such curve was filed as active;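 also: 0% = uninhibited enzyme and -100% = no enzyme or full thiadiazolimine inhibition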). In a few lines: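 Enzyme was run at intermediate activity so both inhibitors and activators could be detected. ATP formed from ADP and PEP by 0.1 nM human PKM2 during a 1 h room-temperature incubation was quantified by coupled luciferase luminescence.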

Assay [14] has as its target Alpha-galactosidase A (Homo sapiens) (UniProt P06280). Briefly: Counterscreen for Glucocerebrosidase Inhibitors: qHTS Assay for Human alpha-Galactosidase at pH 4.5 (AID 992; active = well fitted curve in the direction sought with a large enough effect; an effect the other way counts as inactive or inconclusive; also: 0% is about no effect). In a few lines:
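Read-out is 4-methylumbelliferone fluorescence (365 nm excitation, 440 nm emission) after a pH 10 NaOH/glycine stop. Reactions held 2 nM enzyme and 80 uM substrate at pH 4.5 for 20 min at room temperature.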
A general note: The purpose of a counterscreen is to sort out artefacts and off-target activity.

Assay [15] addresses alpha-glucosidase (Oryza sativa, rice) (UniProt Q653V4). Briefly: Counterscreen for Glucocerebrosidase Inhibitors: qHTS Assay for Rice alpha-Glucosidase at pH 5.0 (AID 997; active = well fitted curve in the direction sought with a large enough effect; an effect the other way counts as inactive or inconclusive;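 also: 0% = full activity with enzyme and -100% = basal without enzyme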). In a few lines: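 Rice alpha-glucosidase (4 nM final) with 400 uM 4-methylumbelliferyl-alpha-D-glucopyranoside in citrate buffer pH 5.0, 20 min at room temperature, stopped at pH 10; fluorescence 365/440 nm, compounds 0.7 nM–77 uM, AC50 from Hill fits.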

Assay [16] concerns the target Muscarinic acetylcholine receptor M1 (Rattus norvegicus) (UniProt P08482). The experiment in a line: qHTS Assay for Antagonists of Acetylcholine Muscarinic M1 Receptor: Measurement of IP-One Response (AID 944; active = well fitted curve in the direction sought with a large enough effect; an effect the other way counts as inactive or inconclusive; also: nearly all actives have a fitted effect of over 75% in size). The gist of the method:
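M1-CHO (rat), 2000 cells/well, overnight recovery; cpd 10 min; carbachol EC80 (200 nM), 30 min, HEPES buffer + 50 mM LiCl pH 7.4; IP-One HTRF, Ex 337, Em 620/665 nm.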

In assay [17] the target is Tyrosyl-DNA phosphodiesterase 1 (Homo sapiens) (UniProt Q9NUW8). Briefly: Confirmation Assay for Inhibitors of Tyrosyl-DNA Phosphodiesterase (TDP1) (AID 489007; active = well fitted curve in the direction sought with a large enough effect; an effect the other way counts as inactive or inconclusive; also: potency is read from the fitted curve at half-maximal effect; nearly all actives have a fitted effect of over 40% in size). Particulars: recombinant human TDP1 enzymatic activity, dose-response. The gist of the method:
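Tdp1 1 nM + cpd, 15 min RT; add biotin/phosphotyrosine-FITC oligo 15 nM, 5 min RT; add AS donor/acceptor beads 10 ug/ml, 10 min RT; read AlphaScreen. No-enzyme wells = max signal.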

Assay [18] in a line: qHTS Assay for Identification of Small Molecule Agonists for Hypoxia Response Element Signaling Pathway (AID 914; active = well fitted activation curve with a large enough effect in the signal ratio, with a control signal flat, not every such curve was filed as active; the % refers to the signal ratio; also: potency is read from the fitted curve at half-maximal effect; as to activation: % of control where 0% means no effect). Particulars: ME-180 (cervical carcinoma) HRE-bla reporter, beta-lactamase ratio, CoCl2, 17 h; activation: stronger effect = higher value. In a few lines: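 qHTS titration; ME-180 HRE-bla cells; EC50 CoCl2 co-treatment, 17 h at 37 degrees Celsius; CCF4 dye, ex 405nm, em 460nm and 530nm; %Activity from ratio; AC50.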

Values without a mark were called inactive. Records with an inconclusive call do not appear. Calls of active or inactive are those of the source. Unless noted, calls follow the shape of the dose curve; as a rule, active = well fitted curve in either direction with a large enough effect (not every such curve was filed as active); inconclusive = small, poorly fitted or top-dose-only effect, or another doubt; inactive = flat fitted curve, though single readings scatter.

Chain of Glucocorticoid receptor (Homo sapiens) (P04150 whole entry, looked up, the tested form may be a part): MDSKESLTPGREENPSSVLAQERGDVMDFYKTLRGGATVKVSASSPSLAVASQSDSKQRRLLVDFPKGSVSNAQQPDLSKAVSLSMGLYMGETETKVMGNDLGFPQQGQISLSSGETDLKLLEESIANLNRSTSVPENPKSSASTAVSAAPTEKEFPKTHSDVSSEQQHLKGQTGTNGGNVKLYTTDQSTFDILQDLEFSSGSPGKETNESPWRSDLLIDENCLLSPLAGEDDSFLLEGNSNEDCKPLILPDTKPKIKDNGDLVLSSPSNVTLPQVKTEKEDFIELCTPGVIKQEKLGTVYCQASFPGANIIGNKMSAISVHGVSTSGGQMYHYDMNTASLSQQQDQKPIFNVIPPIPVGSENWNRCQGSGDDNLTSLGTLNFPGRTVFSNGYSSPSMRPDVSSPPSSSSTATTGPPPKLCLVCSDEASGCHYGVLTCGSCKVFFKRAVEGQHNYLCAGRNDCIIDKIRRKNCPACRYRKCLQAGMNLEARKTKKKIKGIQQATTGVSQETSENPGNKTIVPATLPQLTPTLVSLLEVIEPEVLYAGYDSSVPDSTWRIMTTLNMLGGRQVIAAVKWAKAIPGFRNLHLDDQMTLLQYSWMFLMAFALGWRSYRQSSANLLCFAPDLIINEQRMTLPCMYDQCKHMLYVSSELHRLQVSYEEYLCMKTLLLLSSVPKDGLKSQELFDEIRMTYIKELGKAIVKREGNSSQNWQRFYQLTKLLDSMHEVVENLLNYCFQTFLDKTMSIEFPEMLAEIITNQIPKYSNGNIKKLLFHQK
Chain of Alpha-galactosidase A (Homo sapiens) (P06280 whole entry, looked up): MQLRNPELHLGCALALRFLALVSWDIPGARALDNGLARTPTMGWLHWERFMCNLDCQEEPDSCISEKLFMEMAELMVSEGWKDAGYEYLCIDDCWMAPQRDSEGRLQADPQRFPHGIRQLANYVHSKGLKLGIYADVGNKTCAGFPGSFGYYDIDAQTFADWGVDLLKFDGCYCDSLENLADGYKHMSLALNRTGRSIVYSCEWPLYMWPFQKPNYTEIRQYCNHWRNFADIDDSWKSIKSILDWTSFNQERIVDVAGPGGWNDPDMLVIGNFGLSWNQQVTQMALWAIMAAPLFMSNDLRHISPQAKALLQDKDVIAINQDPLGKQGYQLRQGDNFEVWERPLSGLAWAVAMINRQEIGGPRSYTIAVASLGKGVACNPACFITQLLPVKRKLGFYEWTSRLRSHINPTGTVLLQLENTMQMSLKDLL
Chain of Pyruvate kinase (Leishmania mexicana) (Q27686 2-499 E452W): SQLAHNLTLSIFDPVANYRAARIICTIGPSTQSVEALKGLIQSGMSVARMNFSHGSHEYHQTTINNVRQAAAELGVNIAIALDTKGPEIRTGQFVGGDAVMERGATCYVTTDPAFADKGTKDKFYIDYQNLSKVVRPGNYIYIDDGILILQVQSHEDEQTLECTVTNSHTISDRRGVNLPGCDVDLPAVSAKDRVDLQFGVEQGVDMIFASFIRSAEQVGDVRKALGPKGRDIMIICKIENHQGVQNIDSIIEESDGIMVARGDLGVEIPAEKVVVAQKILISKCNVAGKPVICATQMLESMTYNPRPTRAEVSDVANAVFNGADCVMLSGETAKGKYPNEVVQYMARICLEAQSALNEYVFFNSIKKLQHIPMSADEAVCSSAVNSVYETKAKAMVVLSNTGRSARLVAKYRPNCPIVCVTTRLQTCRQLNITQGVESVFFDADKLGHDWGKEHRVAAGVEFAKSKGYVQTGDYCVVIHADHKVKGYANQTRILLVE
Chain of Guanine nucleotide-binding protein G(i) subunit alpha-1 (Homo sapiens) (P63096 whole entry, looked up): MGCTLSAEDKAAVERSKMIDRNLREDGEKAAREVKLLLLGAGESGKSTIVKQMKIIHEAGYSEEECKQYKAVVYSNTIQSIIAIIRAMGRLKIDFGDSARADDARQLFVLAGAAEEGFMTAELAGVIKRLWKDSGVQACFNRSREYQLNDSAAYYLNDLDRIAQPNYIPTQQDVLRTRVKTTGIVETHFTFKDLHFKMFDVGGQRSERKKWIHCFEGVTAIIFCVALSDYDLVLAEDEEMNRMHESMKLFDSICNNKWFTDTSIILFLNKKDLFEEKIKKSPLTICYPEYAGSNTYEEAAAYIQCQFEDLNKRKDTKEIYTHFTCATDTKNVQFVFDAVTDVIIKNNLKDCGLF
Chain of Pyruvate kinase PKM (Homo sapiens) (P14618 whole entry, looked up): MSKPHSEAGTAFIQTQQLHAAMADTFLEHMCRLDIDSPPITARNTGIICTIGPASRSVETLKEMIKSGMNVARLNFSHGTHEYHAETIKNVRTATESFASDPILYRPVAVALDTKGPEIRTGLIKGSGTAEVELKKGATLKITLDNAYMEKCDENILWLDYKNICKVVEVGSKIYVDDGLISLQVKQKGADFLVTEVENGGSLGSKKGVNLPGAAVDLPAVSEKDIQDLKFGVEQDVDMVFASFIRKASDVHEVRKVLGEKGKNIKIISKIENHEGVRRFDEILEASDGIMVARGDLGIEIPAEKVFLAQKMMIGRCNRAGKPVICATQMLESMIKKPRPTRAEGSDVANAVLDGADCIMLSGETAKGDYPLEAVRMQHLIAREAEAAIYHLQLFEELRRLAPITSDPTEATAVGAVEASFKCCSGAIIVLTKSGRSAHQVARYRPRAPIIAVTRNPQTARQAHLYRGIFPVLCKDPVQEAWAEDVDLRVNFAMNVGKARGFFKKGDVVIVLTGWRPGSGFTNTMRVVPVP
Chain of 3',5'-cyclic-AMP phosphodiesterase 4B (Homo sapiens) (Q07343 whole entry, looked up): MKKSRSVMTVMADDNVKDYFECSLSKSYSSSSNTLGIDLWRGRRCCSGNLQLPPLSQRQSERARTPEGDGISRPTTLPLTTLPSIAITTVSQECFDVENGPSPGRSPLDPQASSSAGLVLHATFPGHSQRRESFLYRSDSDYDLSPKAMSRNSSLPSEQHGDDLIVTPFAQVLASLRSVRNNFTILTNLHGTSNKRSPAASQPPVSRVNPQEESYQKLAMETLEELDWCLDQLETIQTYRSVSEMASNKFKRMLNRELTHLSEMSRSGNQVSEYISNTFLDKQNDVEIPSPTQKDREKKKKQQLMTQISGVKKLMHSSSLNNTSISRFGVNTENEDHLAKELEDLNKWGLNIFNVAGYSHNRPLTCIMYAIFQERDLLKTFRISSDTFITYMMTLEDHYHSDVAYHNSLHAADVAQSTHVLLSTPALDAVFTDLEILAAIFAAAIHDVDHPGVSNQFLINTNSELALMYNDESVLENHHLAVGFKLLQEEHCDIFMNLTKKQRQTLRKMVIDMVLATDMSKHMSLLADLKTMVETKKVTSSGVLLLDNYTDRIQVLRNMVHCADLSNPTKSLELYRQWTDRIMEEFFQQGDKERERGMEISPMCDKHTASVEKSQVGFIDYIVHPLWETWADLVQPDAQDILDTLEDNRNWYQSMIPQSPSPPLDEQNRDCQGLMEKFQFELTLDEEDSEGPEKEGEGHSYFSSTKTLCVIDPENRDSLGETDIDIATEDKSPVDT
Chain of Tyrosyl-DNA phosphodiesterase 1 (Homo sapiens) (Q9NUW8 whole entry, looked up): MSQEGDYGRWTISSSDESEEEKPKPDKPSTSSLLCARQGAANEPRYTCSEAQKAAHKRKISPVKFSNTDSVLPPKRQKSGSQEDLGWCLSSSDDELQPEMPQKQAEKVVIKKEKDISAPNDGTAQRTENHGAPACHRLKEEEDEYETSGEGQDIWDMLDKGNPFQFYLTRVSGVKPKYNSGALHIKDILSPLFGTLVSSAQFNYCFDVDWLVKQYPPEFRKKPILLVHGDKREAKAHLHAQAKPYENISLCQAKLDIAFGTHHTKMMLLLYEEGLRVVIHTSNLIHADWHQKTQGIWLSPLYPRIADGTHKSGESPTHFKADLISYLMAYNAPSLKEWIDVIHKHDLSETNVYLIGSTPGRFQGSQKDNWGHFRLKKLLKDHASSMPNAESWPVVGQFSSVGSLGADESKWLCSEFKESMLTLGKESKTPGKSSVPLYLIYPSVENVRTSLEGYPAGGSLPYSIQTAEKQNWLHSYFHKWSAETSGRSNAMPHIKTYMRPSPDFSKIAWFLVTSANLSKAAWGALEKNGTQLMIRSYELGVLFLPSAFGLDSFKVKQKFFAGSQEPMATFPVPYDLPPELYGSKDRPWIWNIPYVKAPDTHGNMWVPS
Chain of Cytochrome P450 3A4 (Homo sapiens) (P08684 whole entry, looked up): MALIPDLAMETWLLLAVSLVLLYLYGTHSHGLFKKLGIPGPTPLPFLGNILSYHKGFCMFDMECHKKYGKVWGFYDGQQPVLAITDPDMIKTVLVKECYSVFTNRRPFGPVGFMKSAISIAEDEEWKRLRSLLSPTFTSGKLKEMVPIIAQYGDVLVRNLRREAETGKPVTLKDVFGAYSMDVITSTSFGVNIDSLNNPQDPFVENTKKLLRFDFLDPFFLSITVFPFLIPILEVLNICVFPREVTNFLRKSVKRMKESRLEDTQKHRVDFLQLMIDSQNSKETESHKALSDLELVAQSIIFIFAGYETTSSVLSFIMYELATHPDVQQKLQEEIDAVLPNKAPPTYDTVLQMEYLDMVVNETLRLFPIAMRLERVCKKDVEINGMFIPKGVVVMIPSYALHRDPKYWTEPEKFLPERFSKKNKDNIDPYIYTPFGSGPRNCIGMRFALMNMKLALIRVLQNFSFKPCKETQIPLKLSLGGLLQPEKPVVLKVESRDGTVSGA
Chain of Muscarinic acetylcholine receptor M1 (Rattus norvegicus) (P08482 whole entry, looked up): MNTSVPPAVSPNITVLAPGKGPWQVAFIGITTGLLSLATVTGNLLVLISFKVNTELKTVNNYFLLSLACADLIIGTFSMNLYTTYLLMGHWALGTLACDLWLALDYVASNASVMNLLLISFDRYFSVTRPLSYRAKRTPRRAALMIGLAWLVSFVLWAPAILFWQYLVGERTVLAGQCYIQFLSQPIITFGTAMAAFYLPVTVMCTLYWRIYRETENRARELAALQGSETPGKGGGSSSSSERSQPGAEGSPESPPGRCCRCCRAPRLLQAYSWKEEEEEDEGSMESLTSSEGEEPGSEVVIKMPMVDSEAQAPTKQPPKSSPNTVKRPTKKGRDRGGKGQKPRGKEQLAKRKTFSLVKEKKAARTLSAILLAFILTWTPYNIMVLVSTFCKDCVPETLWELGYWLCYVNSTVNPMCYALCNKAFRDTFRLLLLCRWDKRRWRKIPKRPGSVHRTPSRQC

Take `O=C1c2c(O)cc(O)cc2O[C@@H](c2ccc(O)c(O)c2)[C@H]1O`: the activity change, negative = inhibition is -14.3% [at 38 µM] in [1] and 13.3% [at 38 µM] in assay [2]. For the same molecule, the activity, negative = inhibition in assay [3] is -8.15% [at 38 µM]. Also, the Potency in assay [4] is > 46 µM; in [5], > 46 µM; in assay [10], 1.58 µM (active). For the same molecule, the Potency result in assay [6], in assay [7], in [9], in assay [11] and in assay [12] was “inactive” throughout. In addition, the result in assay [8], in assay [13], in assay [14] and in assay [15] was inactive.
For the molecule `CCCn1nnc(NC(=O)c2cc(Br)cc(Br)c2OC)n1`, the activity change, negative = inhibition was -4.03% in [1] and -11.1% in [2]. For the same molecule, in assay [3], the activity, negative = inhibition is -4.41%. For the same molecule, the Potency in assay [4] is > 20.6 µM.
Turning to `NCCC[C@@](N)(C(=O)O)C(F)F`, the activity change, negative = inhibition in assay [1] is 6.84% [at 38 µM]; in assay [2], -7.76% [at 38 µM]. Further, in [3], the activity, negative = inhibition was 2.8% [at 38 µM]. For the same molecule, the Potency in assay [4] and in [5] was > 46 µM in each case. Besides, the Potency entry in assay [6], in [7], in assay [11], in [16] and in [12] was “inactive” each time. Moreover, the molecule was called inactive in assay [8], in assay [13], in assay [14] and in assay [15].
Consider `Cc1ccc(C)n1Cc1ccc(C(=O)O)cc1`, for which the values for the activity change, negative = inhibition in [1] and in [2] were 2.78% and -7.86%, respectively. Moreover, in assay [3], the activity, negative = inhibition was 6%. For the same molecule, the Potency in assay [4] was > 20.6 µM; in [17], 1.41 µM (active).
For `Nc1ncn([C@@H]2O[C@@H](CO)[C@@H](O)[C@H]2O)c(=O)n1`, the activity change, negative = inhibition in assay [1] was -29.6% [at 38 µM]; in [2], -6.36% [at 38 µM]. In addition, the activity, negative = inhibition in assay [3] is 2.98% [at 38 µM]. The Potency in [4] and in assay [5] was > 46 µM throughout. The Potency result in assay [6] and in assay [7] was “inactive” in each case.
Turning to `N[C@H](Cc1ccc(F)cc1)C(=O)O`, the results for the activity change, negative = inhibition in assay [1] and in assay [2] were 14.8% [at 38 µM] and -1.52% [at 38 µM], respectively. Further, in assay [3], the activity, negative = inhibition was -8.01% [at 38 µM]. In addition, the Potency in assay [4] and in [5] was > 46 µM throughout. The Potency entry in [6], in [7], in assay [11] and in assay [12] was “inactive” throughout. Moreover, the call in assay [8], in assay [13], in assay [14] and in assay [15] was inactive.
Turning to `CC(=O)N[C@H](Cc1c[nH]c2ccccc12)C(=O)O`, the figures for the activity change, negative = inhibition in assay [1], in [2] and in assay [6] were 3.17% [at 7.69 µM], 4.78% [at 7.69 µM] and 4.22% [at 11.4 µM], respectively. In addition, in assay [3], the activity, negative = inhibition is 14.4% [at 7.69 µM]. In addition, the Potency in assay [4] was > 46 µM; in [5] it was > 9.22 µM. In [7], the Potency entry is “inactive”.
As to `CN1C[C@H](C(=O)N[C@]2(C)O[C@]3(O)[C@H]4CCCN4C(=O)[C@H](Cc4ccccc4)N3C2=O)C[C@H]2c3cccc4[nH]cc(c34)C[C@@H]21`, the results for the activity change, negative = inhibition in assay [1] and in [2] were 1.56% and -6.21%, respectively. Besides, the activity, negative = inhibition in assay [3] is -7.06%. Further, in assay [4], the Potency is > 20.6 µM. In addition, the Potency result in [6] and in assay [7] was “inactive” throughout.
Turning to `Nc1cc(S(N)(=O)=O)ccc1SSc1ccc(S(N)(=O)=O)cc1N`, the activity change, negative = inhibition in assay [1] is 19.2% [at 7.69 µM]; in [2], -0.508% [at 7.69 µM]; in [6] it was -4.44% [at 11.4 µM]. The activity, negative = inhibition in assay [3] was -1.82% [at 7.69 µM]. Besides, the Potency in assay [4] is > 46 µM; in assay [5], > 9.22 µM. In addition, in [7], the Potency result was “inactive”.
For `Cc1cccc(N2CC(=O)N(c3cccc(C)c3)CC2=O)c1`, the activity change, negative = inhibition in assay [1] was 5.22%; in assay [2], 5.99%. Also, the activity, negative = inhibition in [3] is 0.983%. Besides, the Potency in assay [4] was > 20.6 µM.
`CCCCOc1ccc(C(=O)Nc2ccc(N3CCN(C(C)=O)CC3)cc2)cc1`: the results for the activity change, negative = inhibition in assay [1] and in assay [2] were -6.71% and 11.1%, respectively. In addition, in [3], the activity, negative = inhibition is -7.6%. The Potency in [4] was > 20.6 µM; in assay [18], 2.51 µM (active).
For `Cc1nn(C)cc1C1C2=C(CC(C)(C)CC2=O)OC2=C1C(=O)CC(C)(C)C2`, the activity change, negative = inhibition in assay [1] is 3.4%; in [2], -23.9%. For the same molecule, the activity, negative = inhibition in assay [3] was 4.21%. The Potency in assay [4] was > 20.6 µM. The activation in [18] is 1.79%.
For `Cc1nn(-c2ccccc2)c2c1C(=O)NC(=O)C(C)(C)C2` the same measures were -3.8%, 0.783%, 3.56%, > 20.6 µM and -11.1%.
As to `CC(C)COc1ccc(C(=O)NC(CC(C)C)C(=O)O)cc1` (configuration not stated), the values for the activity change, negative = inhibition in [1] and in assay [2] were -2.73% and -7.69%, respectively. For the same molecule, the activity, negative = inhibition in [3] is 3.82%. Besides, the Potency in [4] was > 20.6 µM. The activation in assay [18] was 11.5%.
In the same order, the values of `CCOC(=O)CSc1nnc(C)c(=O)[nH]1` are 12.3%, -0.387%, -1.23%, > 20.6 µM and -0.909%.
